# Assay results: PubChem BioAssay (NCATS)
# Records with an inconclusive call do not appear. A call without a number means that no potency is given here. Calls of active or inactive are those of the source. The call rests on the fitted dose curve; in most records, active means well fitted cell-killing curve with a large enough effect; inconclusive means small, poorly fitted or top-dose-only effect; inactive means flat fitted curve, though single readings scatter.
# Assay: Cell Viability - LYMP1-003 - Assay at 40 hr (AID 964); further: nearly all actives have a fitted effect of over 60% in size
# Conditions: LYMP1-003 lymphoblastoid viability; series mostly up to 92.2 µM
# Description: NIH Chemical Genomics Center [NCGC]
# NIH Molecular Libraries Screening Centers Network [MLSCN]
# National Institutes of Environmental Health Sciences [NIEHS]
# National Toxicology Program [NTP]
# We have developed a 1536-well cell-based assay for quantitative high throughput screening (qHTS) against a number of cell lines to determine in vitro cytotoxicity of small molecules. This particular assay uses a human lymphoblastoid cell line (LYMP1-003) purchased from Coriell Institute for Medical Research.
# NCGC Assay Protocol Summary:
# The CellTiter-Glo luminescent cell viability assay (Promega) is a homogeneous method to measure the number of viable cells in culture. The end point readout of this assay is based on quantitation of intracellular ATP, an indicator of metabolic activity, using the luciferase reaction. Luciferase catalyzes the oxidation of beetle Luciferin to oxyluciferin and light in the presence of ATP. The luminescent signal is proportional to amount of ATP present.
# Using the CellTiter-Glo luminescent cell viability assay, the amount of cellular ATP was measured in the lymphoblastoid cell line with complete culture medium following compound treatment for 40 hours. The assay was performed in opaque white Kalypsys 1536-well plates. In the screen, tetraoctylammonium bromide was used as positive control. Library compounds were measured for their ability to cause acute toxicity in the cell line, as reflected by a decrease in intracellular ATP levels, in a concentration-dependent manner. […] AC50 values were determined from concentration-response data modeled with the standard Hill equation.
# qHTS protocol for CellTiter Glo lymphoblastoid cellular assay
# [Step] [Parameter] [Value] [Description]
# 1. Reagent; 5 uL; 2500 lymphoblastoid cells/well
# 2. Time; 5 hr; 37 C incubation
# 4. Controls; 23 nL; Tetraoctylammonium bromide 6.4pM to 92 uM
# 5. Time; 40 hr; 37 C incubation
# 6. Reagent; 5 uL; CellTiter Glo reagent
# 7. Time; 30 min; Room Temperature
# 8. Detection; Luminescence; Viewlux plate reader
# Keywords: cell viability, cytotoxicity, lymphoblastoid cell line, luminescence, NTPHTS, NTPHTS_NCGC, NIEHS, DSSTox, MLSMR, MLSCN, NIH Roadmap, qHTS, NCGC
# Potency means the concentration at half of the fitted maximal effect.
row,Compound,Potency
1,O=C1NC(=O)C(c2ccccc2)(c2ccccc2)N1,inactive
2,CC(=O)c1ccc(S(=O)(=O)NC(=O)NC2CCCCC2)cc1,inactive
3,CN(C)CCC(c1ccccc1)c1ccccn1 (stereo not drawn),inactive
4,CC1=C(/C=C/C(C)=C/C=C/C(C)=C/C(=O)Nc2ccc(O)cc2)C(C)(C)CCC1,39.8 µM (active)
5,O=C(O)Cc1cccc2ccccc12,inactive
6,O=C(O)c1cc(O)c2c(c1)C(=O)c1cccc(O)c1C2=O,inactive
7,CCCCC1C(=O)N(c2ccccc2)N(c2ccccc2)C1=O,inactive
8,CCCNC(=O)NS(=O)(=O)c1ccc(Cl)cc1,inactive
9,CCn1cc(C(=O)O)c(=O)c2ccc(C)nc21,inactive
10,CC(=O)O[C@]1(C(C)=O)CC[C@H]2[C@@H]3C=C(Cl)C4=CC(=O)[C@@H]5C[C@@H]5[C@]4(C)[C@H]3CC[C@@]21C,inactive
11,CC/C(=C(\c1ccccc1)c1ccc(OCCN(C)C)cc1)c1ccccc1,50.1 µM (active)
12,O=c1c(O)c(-c2ccc(O)cc2)oc2cc(O)cc(O)c12,inactive
13,O=c1[nH]cnc2c1ncn2[C@H]1CC[C@@H](CO)O1,inactive
